According to PubChem BioAssay (NCATS):
Inconclusive results are not listed. Active and inactive are the calls of the source. The call rests on the fitted dose curve; in most records, active means well fitted curve in the direction sought with a large enough effect; inconclusive means small, poorly fitted or top-dose-only effect, or another doubt; inactive means no such curve, though single readings can be large; an effect the other way counts as inactive or inconclusive.

How the values were obtained:
[1] = molecular target: Cytochrome P450 2C19 (Homo sapiens) (UniProt P33261); assay: qHTS Assay for Inhibitors and Substrates of Cytochrome P450 2C19 (AID 899); further: nearly all actives have a fitted effect of over 60% in size
Chain of Cytochrome P450 2C19 (Homo sapiens) (P33261 whole entry, looked up): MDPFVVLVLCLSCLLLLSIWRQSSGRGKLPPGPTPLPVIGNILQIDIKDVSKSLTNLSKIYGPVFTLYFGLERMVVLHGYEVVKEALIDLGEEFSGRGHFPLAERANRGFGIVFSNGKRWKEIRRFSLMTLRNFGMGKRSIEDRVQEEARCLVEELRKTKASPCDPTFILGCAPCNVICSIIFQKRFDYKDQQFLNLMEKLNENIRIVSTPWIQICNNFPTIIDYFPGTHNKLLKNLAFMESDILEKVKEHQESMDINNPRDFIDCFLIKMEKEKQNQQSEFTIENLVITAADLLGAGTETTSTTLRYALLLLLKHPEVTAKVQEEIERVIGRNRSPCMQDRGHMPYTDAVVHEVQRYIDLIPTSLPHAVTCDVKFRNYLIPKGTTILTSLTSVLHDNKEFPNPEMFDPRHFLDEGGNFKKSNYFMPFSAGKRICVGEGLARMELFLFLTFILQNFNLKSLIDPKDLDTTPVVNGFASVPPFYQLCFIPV
Outline: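 Signal comes from luciferase acting on luciferin released by CYP2C19-mediated hydroxylation of Luciferin-H EGE, 10uM (KM). Assay mix: 5nM enzyme, 50mM KPO4; 60 min at 37C with NADPH regeneration. Data normalized against 57uM ketoconazole.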

[2] = Confirmation and Secondary Assay for Modulators of Hemoglobin Beta Chain Splicing at IVS2 654 locus (AID 910);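 further: HeLa cells stably carrying EGFP split by mutant beta-globin IVS2-654 intron; potency means the concentration at half of the fitted maximal effect; potency of activators that raise GFP signal by restoring correct splicing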
Outline: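 HeLa cells stably expressing EGFP interrupted by β-globin IVS2-654 intron, seeded overnight in Opti-MEM/2% FCS, then treated 2 days at 37 °C. Restored splicing read as total peak GFP intensity per well by laser scanning cytometry (488 nm excitation, 500–520 nm emission); 500 nM antisense PNA as control.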

[3] = Confirmation and Secondary Assay for Modulators of Hemoglobin Beta Chain Splicing at IVS2 705 locus (AID 930);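 further: GFP fluorescence per well restored by corrected splicing of the IVS2-705 intron in EGFP; potency means the concentration at half of the fitted maximal effect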
Outline: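 Fluorescence gain (488 nm laser, 500-520 nm PMT) reflects restored correct splicing of a mutant IVS2-705 intron inside EGFP in stably transfected HeLa cells after 2-day compound treatment.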

CP194 = assay: qHTS profiling for inhibitors of Plasmodium falciparum proliferation (AID 504749); further: nearly all actives have a fitted effect of over 60% in size; further: potency means the concentration at half of the fitted maximal effect; details: P. falciparum in erythrocytes, SYBR Green DNA, 72 h; series mostly up to 28.7 µM
Outline: (§1)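 P. falciparum-infected erythrocytes (0.3% parasitemia, 2.5% hematocrit) incubated with compound 72 h at 37 C, 5% CO2. Parasite DNA detected by SYBR Green after lysis, overnight at room temperature; normalised to 0.29 uM artemisinin and DMSO.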

CP201 = assay: as above; details: P. falciparum in erythrocytes, SYBR Green DNA, 72 h; series mostly up to 28.7 µM
Outline: as §1

CP211 = assay: as above; details: P. falciparum in erythrocytes, SYBR Green DNA, 72 h; series mostly up to 28.7 µM
Outline: as §1

CP215 = assay: as above; details: P. falciparum in erythrocytes, SYBR Green DNA, 72 h; series mostly up to 28.7 µM
Outline: as §1

CP297 = assay: as above; details: P. falciparum in erythrocytes, SYBR Green DNA, 72 h; series mostly up to 28.7 µM
Outline: as §1

CP305 = assay: as above; details: P. falciparum in erythrocytes, SYBR Green DNA, 72 h; series mostly up to 28.7 µM
Outline: as §1

CP315 = assay: as above; details: P. falciparum in erythrocytes, SYBR Green DNA, 72 h; series mostly up to 28.7 µM
Outline: as §1

CP329 = assay: as above; details: P. falciparum in erythrocytes, SYBR Green DNA, 72 h; series mostly up to 28.7 µM
Outline: as §1

DIV30 = assay: as above; details: P. falciparum in erythrocytes, SYBR Green DNA, 72 h; series mostly up to 28.7 µM
Outline: as §1

PC15 = assay: as above; details: P. falciparum in erythrocytes, SYBR Green DNA, 72 h; series mostly up to 28.7 µM
Outline: as §1

PC26 = assay: as above; details: P. falciparum in erythrocytes, SYBR Green DNA, 72 h; series mostly up to 28.7 µM
Outline: as §1

TAB165 = assay: as above; details: P. falciparum in erythrocytes, SYBR Green DNA, 72 h; series mostly up to 28.7 µM
Outline: as §1

[4] = S16 Schwann cell viability assay (CellTiter-Glo assay) (AID 624031);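 further: native untransfected S16 rat Schwann cells; cellular ATP luminescence as a viability measure; nearly all actives have a fitted effect of over 70% in size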
Outline: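 Parental S16 cells, 24 h compound, 37 °C. ATP-luminescence viability; DMSO = 0% activity, empty wells as reference; curves classified by fit quality and efficacy.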

7G8 = assay: qHTS profiling for inhibitors of Plasmodium falciparum proliferation (AID 504749); further: nearly all actives have a fitted effect of over 60% in size; further: potency means the concentration at half of the fitted maximal effect; details: P. falciparum in erythrocytes, SYBR Green DNA, 72 h; series mostly up to 28.7 µM
Outline: as §1

CP191 = assay: as above; details: P. falciparum in erythrocytes, SYBR Green DNA, 72 h; series mostly up to 28.7 µM
Outline: as §1

CP252 = assay: as above; details: P. falciparum in erythrocytes, SYBR Green DNA, 72 h; series mostly up to 28.7 µM
Outline: as §1

CP256 = assay: as above; details: P. falciparum in erythrocytes, SYBR Green DNA, 72 h; series mostly up to 28.7 µM
Outline: as §1

Measured: Potency

CNc1ncncc1-c1ccccc1CN(C)C
inactive: [1]

NC1=NC(S)C2N=CN=C2N1 (stereo not drawn)
active: [2] 2 µM | [3] 5.01 µM
not listed: [1] | [4] | 7G8 | CP191 | CP252 | CP256
inactive: all other assays above

CO[C@@H]1[C@@H](OC2OC(C)C(OC3CC(C)(O)C(OC(=O)CC(C)C)C(C)O3)C(N(C)C)C2O)[C@@H](CC=O)C[C@@H](C)C(=O)/C=C\C2O[C@H]2C[C@@H](C)OC(=O)C[C@H]1OC(C)=O (stereo partly drawn)
active: 7G8 8.91 µM | CP191 11.2 µM | CP252 5.01 µM | CP256 5.01 µM
inactive: [4]

S=C1NC=NC2N=CNC12 (stereo not drawn)
active: [2] 3.16 µM | [3] 3.16 µM
inactive: [4] | CP191 | CP252 | CP256 | PC15 | TAB165
